Screening data as filed in PubChem BioAssay.
hgDAF12 agonist = agonists of H. glycines DAF-12 nuclear receptor; HEK293 GAL4-hgDAF12 UAS-luciferase reporter, agonist luminescence; normalized to butyrate control; activation, % at 6.8 µM; 370,000 compounds, 1.8% hits; AID 687014;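 active = activation above a cutoff set at the mean of all screened compounds plus 3 SD, cut at about 10% in these data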;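 note: 0% = DMSO wells and 100% = sodium butyrate wells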
hcDAF-12 act = activators of H. contortus DAF-12 nuclear receptor | HEK293 hcDAF-12 lit1-tk-luc reporter, luminescence; 0% DMSO, 100% Δ7-dafachronic acid | activation, % at 6.8 µM | 370,000 compounds, 1.4% hits | AID 652067;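 active = activation above the mean of all tested compounds plus 3 SD, cut at about 5.5% in these data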;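 note: 100% = response to 3 µM Δ7-dafachronic acid high control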
ssDAF12 agonist = activators of S. stercoralis DAF-12 nuclear receptor; HEK293 ssDAF-12/GRIP1 lit1-tk-luc reporter, luminescence; % of 3 µM dafachronic acid response; activation, % at 6.8 µM; 370,000 compounds, 1% hits;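 active = activation above the mean over all tested compounds plus 3 SD, cut at about 0.9% in these data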;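 note: 0% = DMSO-only wells and 100% = 3 µM delta7-dafachronic acid wells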
DAX1 inh-1 = inhibits human nuclear receptor DAX1. P51843. HEK293 Gal4-DAX1 luciferase reporter, luminescence. inhibition, % at 6.75 µM. 340,000 compounds, 0.99% hits;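 active = inhibition above the mean over all tested compounds plus 3 SD, cut at about 4.2% in these data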;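 note: 0% = DAX1-transfected cells with DMSO and 100% = empty-vector control cells with DMSO; inhibition shows as a rise in luminescence from relieved DAX1 repression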
Target sequence (P51843 207-470 limits assumed): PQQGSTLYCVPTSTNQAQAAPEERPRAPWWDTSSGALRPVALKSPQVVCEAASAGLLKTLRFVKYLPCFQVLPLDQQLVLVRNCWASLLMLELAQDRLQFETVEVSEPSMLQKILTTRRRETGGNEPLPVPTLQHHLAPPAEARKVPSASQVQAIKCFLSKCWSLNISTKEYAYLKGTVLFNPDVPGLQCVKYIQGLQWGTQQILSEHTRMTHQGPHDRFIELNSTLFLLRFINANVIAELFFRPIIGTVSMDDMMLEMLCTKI
DAX1 inh-2 = DAX1 (NR0B1) inhibition, primary screen. inhibition, % at 6.8 µM. AID 652010. 370,000 compounds, 1.1% hits. HEK293T StAR-luciferase reporter, SF-1/DAX-1 repression relief;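 active = inhibition above the mean over all tested compounds plus 3 SD, cut at about 3.6% in these data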;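 note: 0% = DAX-1 cells with DMSO and 100% = cells lacking DAX-1 with DMSO; higher inhibition means more luminescence from relief of DAX-1 repression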
The depositor's hits bear a star. The list is not random: actives were taken first. Their share in the collection is about 4.1%.

How did Cc1cc(C)c2nc(-n3nc(C)cc3N)cc(C)c2c1 do in these assays?
hgDAF12 agonist: 6.6; hcDAF-12 act: 5.7*; ssDAF12 agonist: -0.1; DAX1 inh-1: 1.0; DAX1 inh-2: 1.4

Results for CCn1c(/C=N/Nc2ccc(C(=O)O)cc2)nc2ccccc21 ?
hgDAF12 agonist: -0.9; hcDAF-12 act: 0.6; ssDAF12 agonist: -1.3; DAX1 inh-1: 0.9; DAX1 inh-2: -0.2

Results for COc1ccc(C2C(=O)NN=C2C)cc1 (stereo not drawn) ?
hgDAF12 agonist: 1.4; hcDAF-12 act: 0.0; ssDAF12 agonist: -0.8; DAX1 inh-1: 5.3*; DAX1 inh-2: 0.8

What do the screens show for `COc1ccc(C2CC(c3cccc(C)c3)n3ncnc3N2)cc1` (stereo not drawn)?
hgDAF12 agonist: 0.3; hcDAF-12 act: -0.8; ssDAF12 agonist: -1.0; DAX1 inh-1: 1.1; DAX1 inh-2: -0.5

Results for CCC1(C)NC(C(=O)O)Cc2c1[nH]c1ccccc21 (stereo not drawn) ?
hgDAF12 agonist: 1.6; hcDAF-12 act: 3.8; ssDAF12 agonist: 1.7*; DAX1 inh-1: -1.4; DAX1 inh-2: 0.1

How did N#C/C(=C/c1ccc(N2CCOCC2)o1)C(=O)Nc1ccccc1 do in these assays?
hgDAF12 agonist: 11.2*; hcDAF-12 act: 5.9*; ssDAF12 agonist: -0.2; DAX1 inh-1: 1.1; DAX1 inh-2: 3.2

How did Nc1[nH]c(C(=O)c2ccc(Br)cc2)c(-c2ccncc2)c1C(=O)NCCc1c[nH]c2ccccc12 do in these assays?
hgDAF12 agonist: 5.2; hcDAF-12 act: -0.8; ssDAF12 agonist: -0.3; DAX1 inh-2: -0.3

Results for O=C(NC1CCCC1)c1ccc(COc2ccccc2)o1 ?
hgDAF12 agonist: 1.8; hcDAF-12 act: 2.4; ssDAF12 agonist: -1.5; DAX1 inh-2: -0.2

What do the screens show for `Cn1nc(C(F)(F)F)cc1-c1ccc(S(N)(=O)=O)s1`?
hgDAF12 agonist: 1.5; hcDAF-12 act: -1.1; ssDAF12 agonist: -0.8; DAX1 inh-1: 5.1*; DAX1 inh-2: 0.4

How did CSCCC(NS(=O)(=O)c1cccc(C(F)(F)F)c1)C(=O)Nc1ccccc1N1CCCC1 (stereo not drawn) do in these assays?
hgDAF12 agonist: 2.8; hcDAF-12 act: 1.3; ssDAF12 agonist: -1.2; DAX1 inh-1: -0.1; DAX1 inh-2: 0.3

What do the screens show for `Cc1cc(C)c(S(=O)(=O)Nc2nnc(CC(C)C)s2)c(C)c1`?
hgDAF12 agonist: 1.5; hcDAF-12 act: -2.2; ssDAF12 agonist: -1.0; DAX1 inh-1: 4.4*; DAX1 inh-2: -0.1

Results for Cc1n(-c2ccccc2)c2ccc(Cl)cc2[n+]1CCO ?
hgDAF12 agonist: 12.4*; hcDAF-12 act: -0.8; ssDAF12 agonist: -0.8; DAX1 inh-1: 1.3; DAX1 inh-2: -0.1

How did Nc1nc(SCc2ccccn2)c2ncn(C3CCCC3)c2n1 do in these assays?
hgDAF12 agonist: 10.5*; hcDAF-12 act: -1.0; ssDAF12 agonist: -0.6; DAX1 inh-1: 2.3; DAX1 inh-2: 0.9

How did Cc1cccc(CCNc2nc3ccc(C)cc3n3cnnc23)c1 do in these assays?
hgDAF12 agonist: 1.1; hcDAF-12 act: 0.1; ssDAF12 agonist: -1.9; DAX1 inh-1: 5.0*; DAX1 inh-2: -0.5

Results for Cc1cccc(NC(=O)Cn2nnc3ccccc32)c1 ?
hgDAF12 agonist: 9.4; hcDAF-12 act: 3.0; ssDAF12 agonist: -0.4; DAX1 inh-1: 4.7*; DAX1 inh-2: 2.7

How did COc1ccc(S(=O)(=O)N2CCC(Cc3ccccc3)CC2)cc1NC(C)=O do in these assays?
hgDAF12 agonist: 1.8; hcDAF-12 act: -1.9; ssDAF12 agonist: -1.1; DAX1 inh-1: 2.6; DAX1 inh-2: 0.0

How did COc1ccc(-c2cc(CNc3nc4cc(-c5ccccc5C)sc4c(=O)n3C)on2)cc1 do in these assays?
hgDAF12 agonist: 7.9; hcDAF-12 act: 1.4; ssDAF12 agonist: -0.4; DAX1 inh-2: 4.3*

What do the screens show for `O=C(c1ccoc1)N1CCN(c2cc(-c3ccco3)nc3cc(-c4ccco4)nn23)CC1`?
hgDAF12 agonist: -6.0; hcDAF-12 act: -3.8; ssDAF12 agonist: -1.6

Results for O=C(CN(CC(=O)N1CCOCC1)S(=O)(=O)c1ccc(Br)s1)N1CCOCC1 ?
hgDAF12 agonist: 0.8; hcDAF-12 act: -0.3; ssDAF12 agonist: -1.4; DAX1 inh-1: 6.8*; DAX1 inh-2: -0.1
